Measurements reported in PubChem BioAssay (NCI).
About 79,000 compounds went through this panel and 15% of them were active in at least one assay; those are over-represented in the sample as a whole. Cut-off read from the data, not from the text of the source: active = growth inhibition above about 70%; inactive = the rest.

Legend:
[1] = NCI Yeast Anticancer Drug Screen. Data for the rad50 strain (AID 155);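 note: 0% = growth of vehicle-only cultures of the same strain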; conditions: S. cerevisiae rad50 strain growth inhibition; at 50.0 µM; active compounds read high
How it was run: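 DNA repair mutant yeast, compound exposure, growth read-out; inhibition is taken relative to vehicle.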

[2] = NCI Yeast Anticancer Drug Screen. Data for the mec2-1 strain (AID 157); conditions: S. cerevisiae mec2-1 strain, at 50.0 µM, active compounds read high
How it was run: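 Strain: mec2-1 (DNA repair/cell cycle alteration). Compound exposure, then growth measured; inhibition expressed relative to vehicle.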

[3] = NCI Yeast Anticancer Drug Screen. Data for the sgs1 mgt1 strain (AID 161);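 note: 0% = growth of cultures given vehicle only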; conditions: S. cerevisiae sgs1 mgt1 strain, at 50.0 µM, active compounds read high
How it was run: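 Inhibition of yeast growth, normalised to vehicle-treated controls, is reported for a strain bearing genetic alterations in DNA damage repair.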

[4] = NCI Yeast Anticancer Drug Screen. Data for the cln2 rad14 strain (AID 165);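 note: 0% = growth equal to vehicle treated cultures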; conditions: S. cerevisiae cln2 rad14 strain, at 50.0 µM, active compounds read high
How it was run: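 Compounds are applied to the cln2 rad14 yeast strain, and growth is then compared with that of vehicle-treated cultures to give inhibition.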

[5] = NCI Yeast Anticancer Drug Screen. Data for the bub3 strain (AID 167); conditions: S. cerevisiae bub3 mutant strain, at 50.0 µM, active compounds read high
How it was run: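 In this screen, a yeast mutant lacking normal mitotic checkpoint function is challenged with compound. Relative growth versus vehicle gives the inhibition value.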

[6] = NCI Yeast Anticancer Drug Screen. Data for the mlh1 rad18 strain (AID 175); conditions: S. cerevisiae mlh1 rad18 strain growth inhibition; at 50.0 µM; active compounds read high
How it was run: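 Read-out is yeast growth inhibition, calculated against vehicle-only controls. The compound was applied to a strain engineered with DNA damage repair alterations.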

Measured: growth inhibition

COc1ccc(NC(=O)Cc2cc3ccccc3oc2=O)cc1
inactive: [1] 8.05% | [2] 1.05% | [3] -3.75% | [4] -46.3% | [5] -0.3% | [6] 7.95%

CC(=O)NCCc1nc(-c2nc(C(=O)NCCC(C)C)cs2)cs1
inactive: [1] 14.1% | [2] 16.6% | [3] -2% | [4] -23.4% | [5] 6.8% | [6] 5.9%

C(=C\c1nc2ncccn2n1)/c1ccccc1
inactive: [1] 16.4% | [2] -2.75% | [3] 6.55% | [4] -20.9% | [5] 4.6% | [6] -14.3%

O=S(=O)(O/C(=C(\OS(=O)(=O)C(F)(F)F)c1ccccc1)c1ccccc1)C(F)(F)F
inactive: [1] 6.9% | [2] -20.2% | [3] -21.1% | [4] -4.8% | [5] -2.65% | [6] 10%

Cc1cccc(Cl)c1NC(=O)c1ccc(C(=O)Nc2c(C)cccc2Cl)cc1
inactive: [1] -3% | [2] -17.1% | [3] 5.25% | [4] 4.05% | [5] 2.6% | [6] -12.1%

Cc1ccc(-c2cc(=O)c(=O)[nH][nH]2)cc1
inactive: [1] -12.5% | [2] 22.1% | [3] -11.6% | [4] 4.85% | [5] -13.7% | [6] 27.2%

C/C(=C\N1CCCCC1)C(=O)c1ccc(F)cc1
inactive: [1] 9.3% | [2] 13.2% | [3] -4.65% | [4] 6.25% | [5] -16.4% | [6] 24.7%

Cc1ccc(S(=O)(=O)N(CCO)CC(C)O)cc1 (stereo not drawn)
inactive: [1] -15.9% | [2] -24.1% | [3] -23.2% | [4] -13% | [5] -24.1% | [6] -26.8%

O=C(O)CC1CCC(CC(=O)O)CC1 (stereo not drawn)
inactive: [1] -9.5% | [2] -8.65% | [3] -5.25% | [4] -40.9% | [5] -12.7% | [6] -1.65%

COc1ccc(CCNC(=O)C(=O)c2c[nH]c3ccccc23)cc1OC
inactive: [1] 12.6% | [2] 18.8% | [3] 22.4% | [4] 14.3% | [5] 9.55% | [6] 25.2%

CC(=O)N1c2cc(N=NN(C)C)ccc2NC(=O)CC1C (stereo not drawn)
inactive: [1] 20% | [2] -3.05% | [3] 9.5% | [4] 0.65% | [5] 4.2% | [6] 34.3%

O=C(c1ccccc1)N(N=C(c1ccc([N+](=O)[O-])cc1)c1ccc([N+](=O)[O-])cc1)c1ccccc1
inactive: [1] 24.7% | [2] 15.1% | [3] -6.6% | [4] -5.9% | [5] 5% | [6] 10.6%

ON(C(=S)Nc1ccccc1)c1ccccc1
inactive: [1] 20.9% | [2] 12.8% | [3] 21.1% | [4] -13.7% | [5] 8.3% | [6] 15.9%

O=c1c(Cl)c(-c2cccc3ccccc23)oc2ccccc12
inactive: [1] -14.3% | [2] 1.8% | [3] 4.2% | [4] -40.6% | [5] 9.2% | [6] -15.4%

Cc1[nH]c2nccn2c(=O)c1CCCl
inactive: [1] 10.2% | [2] -14.7% | [3] 9.6% | [4] -13.2% | [5] -13.6% | [6] 7.1%

COC(=O)CN(c1c(C)cc(C)c(N)c1C)S(=O)(=O)c1ccccc1
inactive: [1] 0.2% | [2] 15.9% | [3] 4.65% | [4] 5.4% | [5] -11.3% | [6] -25.3%

O=C1c2cc3ccccc3cc2NC(O)c2cccn21 (stereo not drawn)
inactive: [1] 9.4% | [2] 4.6% | [3] 1.15% | [4] 27.4% | [5] 13.4% | [6] 13.2%

Cc1nn(C(=S)S)c(C)c1N=Nc1ccc(O)cc1
inactive: [1] 9.3% | [2] 10.5% | [3] 16.9% | [4] -16.7% | [5] 5.35% | [6] 18.6%

CC(C)c1nc2c(c(=O)o1)CCS2
inactive: [1] -5.5% | [2] -5.75% | [3] -7.9% | [4] -8.1% | [5] -1.4% | [6] -11.9%

CCOc1ccc(/C=C2/NC(=S)N(CN3CCCCC3)C2=O)cc1
inactive: [1] 5.25% | [2] -28.7% | [3] 25.1% | [4] -18.9% | [5] -1.5% | [6] 24.6%

CC(=O)OC1CCC(C(C)C)CC1 (stereo not drawn)
inactive: [1] 4.35% | [2] -2.95% | [3] -0.25% | [4] -28.2% | [5] 1.15% | [6] -13.1%

CO/C(N)=C(\C#N)N=Cc1cccs1
inactive: [1] 3.95% | [2] 4.6% | [3] 11.4% | [4] 5.1% | [5] -8.4% | [6] 9.9%

Cc1cc2c(C)[nH]nc2c(C(=O)O)c1C
inactive: [1] 6.85% | [2] -5.15% | [3] 6.35% | [4] 11.1% | [5] 3.2% | [6] 19.4%

COC(=O)C(C#N)C1NC(=O)c2ccccc21 (stereo not drawn)
inactive: [1] 9.75% | [2] -2.4% | [3] 10.2% | [4] 1.45% | [5] -8.3% | [6] 7.15%

O=C(Nc1nc2ccc([N+](=O)[O-])cc2s1)C(=O)C(C(=O)c1ccccc1F)C1OC(=O)c2ccccc21 (stereo not drawn)
inactive: [1] 29.8% | [2] 39.6% | [3] 59.5% | [4] 25.6% | [5] 38.5% | [6] 27.8%

CN(C)c1ccccc1C(=O)N/N=C/c1ccc(F)cc1
inactive: [1] -4.7% | [2] -31.3% | [3] -6.55% | [4] -13.8% | [5] -14.9% | [6] -6%

CN(C)CCC(CCN(C)C)=NOC(=O)c1ccccc1
inactive: [1] -5.45% | [2] -20.2% | [3] 10.1% | [4] 8.55% | [5] 21.4% | [6] 15.6%

CCOC(=O)C(C)(C(=O)OCC)n1cnc2c1c(=O)n(C)c(=O)n2C
inactive: [1] 8.05% | [2] -7.6% | [3] -12.6% | [4] 9.8% | [5] 10.8% | [6] 4.8%

N#CCCC(C(=O)O)C(=O)CN1C(=O)c2ccccc2C1=O (stereo not drawn)
inactive: [1] 5.15% | [2] -7.95% | [3] 0.4% | [4] -7.75% | [5] 0.4% | [6] 7.6%

CCCCOC(=O)NC(Nc1ccc(S(=O)(=O)Nc2ccc(OC)nn2)cc1)(C(F)(F)F)C(F)(F)F
inactive: [1] -8.25% | [2] -1.5% | [3] -10.1% | [4] 5% | [5] -9.55% | [6] 2.95%

C/C(CC(O)(C(F)(F)F)C(F)(F)F)=N\NC(N)=O
inactive: [1] -38.5% | [2] -44.5% | [3] -22.5% | [4] -1.45% | [5] -5.35% | [6] -15.8%

O=C(N=Nc1c(O)[nH]c2ccccc12)c1ccncc1
inactive: [1] -10.8% | [2] 2.15% | [3] -9.25% | [4] -19.4% | [5] -7.4% | [6] 11.1%

Cc1ccccc1NCC#N
inactive: [1] -23.9% | [2] -26% | [3] -19.2% | [4] -15.2% | [5] 10% | [6] -11.6%

Cc1cc(=O)oc2cc(NC(=O)C(CCCN=C(N)N)NC(=O)OCc3ccccc3)ccc12 (stereo not drawn)
inactive: [1] 26.5% | [2] -17.4% | [3] 23.1% | [4] -2.95% | [5] -4.1% | [6] 7.1%

O=COCCO
inactive: [1] -12.6% | [2] -5.6% | [3] 7.6% | [4] -9.85% | [5] 1.75% | [6] -9.1%

CCCCCCCCCCCCCCCCCCS
inactive: [1] -1.15% | [2] -25.3% | [3] -7.85% | [4] -14.7% | [5] 8.3% | [6] -5.7%

Nc1ncc([N+](=O)[O-])c(=O)[nH]1
inactive: [1] -29.9% | [2] -14.2% | [3] -1.35% | [4] -4.25% | [5] 0.55% | [6] 26.9%

CCN(c1ccc(Br)cc1)c1ccc(Br)cc1
inactive: [1] -14.2% | [2] -20.1% | [3] -23.2% | [4] -7.75% | [5] 3.75% | [6] 7.55%
